Source: PubChem
A selection: hits, their analogues and other compounds. The true share with any hit is near 11%.
FLuc inh = inhibitors of firefly (Photinus pyralis) luciferase. P08659. purified P. pyralis luciferase, luminescence, biochemical. Potency, µM (highest dose often 115 µM), most hits filed as inhibitors. 76,000 compounds, 2.5% hits; also: nearly all actives have a fitted effect of over 65% in size
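Purified 10nM P. pyralis luciferase with 10uM D-luciferin and 10uM ATP in 50mM Tris acetate pH 7.5, 10mM Mg acetate, 0.01% Tween-20, 0.05% BSA. qHTS titration; luminescence read by CCD imager.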
HEK293 tox = kills HEK 293 cells. HEK 293 viability, ATP luminescence (CellTiter-Glo), 48-72 h. Potency, µM (highest dose often 115 µM), for the others: top-dose activity change, negative = cytotoxicity, usual class: inhibitors. 94,000 compounds, 6.6% hits; also: nearly all actives have a fitted effect of over 60% in size
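qHTS cytotoxicity; HEK 293, 250 cells/well; compound pinned; 48 or 72 hr, 37 degree Celsius, 5% CO2, 95% humidity; CellTiter-Glo, 10 min RT; luminescence (ATP).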
3T3 cytotox = kills NIH 3T3 cells; 94,000 compounds, 4.3% hits; NIH 3T3 viability, CellTiter-Glo ATP luminescence, 48-72 h; Potency, µM (series often up to 96.7 µM), without a hit: top-dose activity change, negative = cytotoxicity, hits mostly inhibitors; also: nearly all actives have a fitted effect of over 55% in size
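Viability of NIH 3T3 cells after 48 or 72 hr compound treatment at 37 °C was assessed by CellTiter-Glo, with luminescence imaged following a 10 min room-temperature step.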
hNpr1 antagonist = human Npr1 receptor antagonism; P16066; HEK293 hNpr1 GloSensor cGMP, ANP-stimulated luminescence; Potency, µM (top dose mostly 46.3 µM), for inactives: at the highest dose activity change, negative = inhibition, usual class: inhibitors; 76,000 compounds, 1.6% hits; calls by dose curve; also: nearly all actives have a fitted effect of over 60% in size
Target sequence (P16066 whole entry, looked up): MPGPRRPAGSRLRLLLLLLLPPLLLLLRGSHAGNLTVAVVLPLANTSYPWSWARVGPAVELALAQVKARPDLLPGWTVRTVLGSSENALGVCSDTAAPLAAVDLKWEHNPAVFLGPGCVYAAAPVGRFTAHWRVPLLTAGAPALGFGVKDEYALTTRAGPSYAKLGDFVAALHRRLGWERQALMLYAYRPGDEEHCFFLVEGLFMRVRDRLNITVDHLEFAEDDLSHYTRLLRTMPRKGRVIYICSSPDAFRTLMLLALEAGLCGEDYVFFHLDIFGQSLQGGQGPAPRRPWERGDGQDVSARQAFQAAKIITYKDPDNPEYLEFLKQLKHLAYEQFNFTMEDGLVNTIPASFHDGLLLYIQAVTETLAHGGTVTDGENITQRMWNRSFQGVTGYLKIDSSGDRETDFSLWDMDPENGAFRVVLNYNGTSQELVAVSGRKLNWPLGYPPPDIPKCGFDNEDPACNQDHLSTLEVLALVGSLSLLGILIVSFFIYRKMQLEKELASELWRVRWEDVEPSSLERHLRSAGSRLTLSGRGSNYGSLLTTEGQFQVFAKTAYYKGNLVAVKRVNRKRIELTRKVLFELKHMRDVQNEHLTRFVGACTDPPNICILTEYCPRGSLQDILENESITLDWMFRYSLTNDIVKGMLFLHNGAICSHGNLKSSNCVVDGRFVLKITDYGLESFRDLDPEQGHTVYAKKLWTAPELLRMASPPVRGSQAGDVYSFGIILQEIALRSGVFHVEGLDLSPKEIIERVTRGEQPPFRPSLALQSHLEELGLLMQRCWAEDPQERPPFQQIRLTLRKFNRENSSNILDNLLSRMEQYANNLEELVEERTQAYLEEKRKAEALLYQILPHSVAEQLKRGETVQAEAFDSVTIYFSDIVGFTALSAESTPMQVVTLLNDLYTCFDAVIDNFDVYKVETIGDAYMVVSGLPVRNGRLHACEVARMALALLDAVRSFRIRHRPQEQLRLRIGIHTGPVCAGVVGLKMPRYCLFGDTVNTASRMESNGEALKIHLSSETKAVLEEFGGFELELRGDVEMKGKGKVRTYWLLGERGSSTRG
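HEK293 cells stably expressing human Npr1 and cGMP GloSensor pGS-40F, loaded 2 h with 2% GloSensor reagent, given compound 30 min at room temperature. Luminescence read before and 20 min after 0.1 nM hNppA.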
* hit, by the source's call; i = inactive; ? = inconclusive; · = no result given; [ ] = dose if it differs, or a comment. Unless noted, calls follow the shape of the dose curve; as a rule, active = well fitted curve in the direction sought with a large enough effect; inconclusive = small, poorly fitted or top-dose-only effect, or another doubt; inactive = no such curve, though single readings can be large; an effect the other way counts as inactive or inconclusive. % is scaled to controls: 0 for no effect and ±100 for the full control effect; potency is read from the fitted curve at half-maximal effect.

SMILES	FLuc inh	HEK293 tox	3T3 cytotox	hNpr1 antagonist
Cn1nc(-c2ccccc2)cc1[C@H]1CN2CC[C@H]1C[C@@H]2CNC(=O)Nc1ccccc1	i	50.1µM*	50.1µM*	-0.3%[70.6 µM]
O=C(c1ccccc1)N1C[C@@H]2C[C@H](C1)c1c(-c3cccnc3)ccc(=O)n1C2	i	-26.8%[172 µM]	-25.8%[174 µM]	-4.1%[70.6 µM]
CC(C)NC(=O)NC[C@H]1C[C@@H]2CCN1C[C@@H]2c1cc(-c2ccc3ccccc3c2)nn1C	i	22.4µM*	28.2µM*	2.3%[70.6 µM]
O=S(=O)(NC[C@H]1C[C@@H]2CCN1C[C@@H]2CN1CCCC1)c1ccc(Cl)cc1	i	?	79.4µM*	-1.2%[70.6 µM]
Cn1nc(-c2ccc(F)cc2)cc1[C@H]1CN2CC[C@H]1C[C@@H]2CNC(=O)NCc1ccccc1	i	25.1µM*	?	-16.0%
O=C(CCc1nc2ccccc2s1)N1[C@H]2CC[C@@H]1c1cnc(-c3ccc(F)cc3)nc1C2	i	39.8µM*	-26.1%	0.708µM*
O=C1Nc2ccccc2C12CCN(Cc1ccc(F)cc1)CC2	·	?	-6.9%	·
COc1cc2c(cc1OCc1ccncc1)NC(=O)C21CCN(Cc2cccc(O)c2)CC1	i	?	?	-20.2%
CSc1cccc(NC(=O)NC[C@H]2C[C@@H]3CCN2C[C@@H]3CN2CCSCC2)c1	i	?	100µM*	0.8%[70.6 µM]
CCCNC(=O)OC[C@H]1C[C@@H]2CCN1C[C@@H]2c1cc(-c2ccccc2OC)nc(C)n1	i	?	63.1µM*	5.4%[70.6 µM]
COc1ccc(C(=O)NC[C@H]2C[C@@H]3CCN2C[C@@H]3c2cc(-c3ccc4ccccc4c3)nn2C)cc1	i	17.8µM*	?	0.6%
COc1ccc(S(=O)(=O)NC[C@H]2C[C@@H]3CCN2C[C@@H]3CN2CCc3ccccc32)cc1	i	28.2µM*	39.8µM*	1.8%[70.6 µM]
COc1ccc(S(=O)(=O)NC[C@H]2C[C@@H]3CCN2C[C@@H]3CN(C)c2ccccc2)cc1	i	?	35.5µM*	0.9%[70.6 µM]
CCOC(=O)[C@H]1CN(C(=O)c2ccccc2)[C@]2(C)C(=O)N(CC3CC3)c3ccccc3[C@H]12	·	?	-25.5%[46.1 µM]	·
COc1cc2c(cc1OCC1CC1)NC(=O)C21CCN(Cc2nccs2)CC1	i	?	?	-11.7%[70.6 µM]
Cc1cnc(CCN)n1CC1CC1	i	3.3%	-11.5%	8.1%
COc1c(C)cnc(CN2CCC3(C2)C(=O)N(C)C(=O)N3C)c1C (stereo not given)	·	-13.5%	-22.2%	·
O=C1NC2(CCCN(Cc3ccccn3)C2)COc2ccccc21 (stereo not given)	i	?	-84.7%[138 µM]	?
COCc1nc(C2CC(N)C2)cc(N2CCCN3CCC[C@H]3C2)n1 (stereo not given in full)	i	i	i	1.1%
CCOC(=O)[C@@H]1[C@H]2c3ccccc3N(CCOC)C(=O)[C@H]2N(C(=O)CC(C)C)[C@@H]1c1ccccc1	·	39.8µM*	?	·
O=C(COc1ccc(F)cc1)N1[C@H]2CC[C@@H]1c1cnc(-c3ccccc3)nc1C2	·	?	-33.0%	·
CN1CCNc2cc(NCc3ccccc3)ncc2C1	25.1µM*	?	89.1µM*	-1.8%[70.6 µM]
CN(C)C(=O)[C@H]1CN2CCC1C[C@@H]2Cn1cc(CCO)nn1 (stereo not given in full)	i	-1.8%[172 µM]	4.6%[174 µM]	-0.9%[70.6 µM]
CN1CCN(C(=O)Cc2c[nH]c3ncc(-c4ccc5c(c4)OCO5)cc23)CC1	22.4µM*	?	?	-1.1%[70.6 µM]
CN1CCN(C(=O)Cc2c[nH]c3ncc(-c4ccnn4C)cc23)CC1	i	-11.4%[172 µM]	100µM*	2.6%[70.6 µM]
CC(=O)c1ccc(NC(=O)OC[C@H]2C[C@@H]3CCN2C[C@@H]3c2cc(C3CCCC3)nc(-c3ccncc3)n2)cc1	i	31.6µM*	22.4µM*	-16.6%
Cc1ccccc1C(=O)N1CCC2(CC1)NCc1ccccc1-n1ccnc12	i	-22.9%	?	-22.0%
CSc1cccc(NC(=O)NC[C@H]2C[C@@H]3CCN2C[C@@H]3CN(C)CCc2ccccn2)c1	i	?	79.4µM*	-3.0%
O=C1NC2(CCCN(Cc3cccnc3)C2)COc2ccccc21 (stereo not given)	i	89.1µM*	35.5µM*	-22.5%[70.6 µM]
